# High-throughput results (PubChem)
# Only some compounds are listed: those with a hit (about 4% of all), similar ones and a draw of the others.
# tim23-1 inh – growth inhibitors of tim23-1 mutant yeast; S. cerevisiae tim23-1 growth, BacTiter-Glo luminescence, 24 h; inhibition, % at 20 µM; 330,000 compounds, 1.3% hits;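 active = growth inhibition of the mutant yeast at or above 50%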;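 note: temperature-sensitive mutant grown at 25 °C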
# NLRP3 yeast inh – inhibitors of NALP3 inflammasome in yeast. Yeast reconstituted NLRP3/ASC/caspase-1, beta-gal luminescence, 24 h. AID 2825. inhibition, % at 10 µM. 330,000 compounds, 0.39% hits;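 active = inhibition of 50% or more; inactive = inhibition below 50%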
# tim10-1 inh – inhibits growth of tim10-1 mutant yeast; AID 463190; 330,000 compounds, 2.2% hits; S. cerevisiae tim10-1 ts strain growth, BacTiter-Glo, 24 h; inhibition, % at 20 µM;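 active = inhibition of at least 40%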;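 note: mutant grown at 25 °C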
# NALP1 yeast inh – inhibitors of NALP1 inflammasome in yeast. S. cerevisiae NALP1/ASC/caspase-1 growth, X-gal OD620, 72 h. inhibition, % at 10 µM. 280,000 compounds, 0.61% hits. AID 2071; in the data active = inhibition mostly above about 24%, no sharp cut-off; inactive = mostly below about 32%
# TIM10 inh – inhibits growth of TIM10 yeast strain; S. cerevisiae TIM10 strain growth, BacTiter-Glo luminescence, 24 h; inhibition, % at 10 µM; 330,000 compounds, 1.4% hits; AID 463195;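 active = inhibition of 40% or more at the single tested concentration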;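 note: wild-type TIM10 isogenic control strain grown at permissive 25 °C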
# tim10-1 confirm – confirmation of tim10-1 mutant yeast growth inhibitors; 7,400 compounds, 56% hits; shares compounds with tim10-1 inh; inhibition, % at 20 µM; S. cerevisiae tim10-1 ts strain growth, BacTiter-Glo, 24 h;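 active = inhibition of yeast growth at or above a set limit in either of two repeat tests at 20 µM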;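 note: tim10-1 mutant grown at permissive 25 °C to find synthetic lethal compounds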
# Hits are given with their value; 0 = inactive; - = not tested or not shown.
SMILES,tim23-1 inh,NLRP3 yeast inh,tim10-1 inh,NALP1 yeast inh,TIM10 inh,tim10-1 confirm
CCN(CC)c1ccc(S(=O)(=O)N2CCOCC2)cc1NC(=O)CN1CCc2ccccc2C1,0,0,50,0,0,0
Cc1ccc(-c2nc3c(c(=O)c4ccccc4n3C)c(=O)n2-c2ccc(F)cc2)cc1,0,0,0,0,0,-
Cc1cccc(-c2ccc3ncnc(NCc4cccs4)c3c2)c1,0,0,0,-,0,-
O=S(=O)(N1CCCCC1)N1CCN(CC(O)COc2ccc3cc(Br)ccc3c2)CC1 (stereo not given),0,0,45,0,0,0
Cn1c(=O)n(C)c2cc(N3CCCCC3)c(NC(=O)c3cccc(Cl)c3)cc21,0,0,42,0,0,0
O=C(Nn1cnnc1)c1cc(Br)ccc1Cl,0,0,0,0,0,-
Cc1nn(C(C)C(=O)NC2CCC(C)CC2)c(=O)c2nn(-c3ccccc3)c(C)c12 (stereo not given),0,0,40.7,0,0,0
O=C(Nc1c(Cl)ccc2nsnc12)c1ccc([N+](=O)[O-])o1,0,0,52,0,0,33
N#CC1=C(SCC(=O)c2ccccc2)NC2=C(C(=O)CCC2)C1c1ccco1 (stereo not given),0,0,48.7,0,0,0
CCN(CC)S(=O)(=O)c1ccc(NS(=O)(=O)CC23CCC(CC2=O)C3(C)C)cc1 (stereo not given),0,0,0,0,0,-
COc1ccc(NC(=O)c2ccc(OC(=S)N(C)c3ccc(OC)cc3)cc2)cc1,0,0,0,0,0,-
CCOC(=O)[C@@H]1[C@H]2COc3ccc(Br)cc3[C@H]2N2C(=O)N(c3cccc(Cl)c3)C(=O)[C@]12C,0,0,0,0,0,-
CCc1ccc(CNC(=O)c2ccc(NC(=O)C3=CSCCO3)cc2)cc1,0,0,44,0,0,0
CN(C)c1nc(OCCOC(=O)Nc2ccc(Cl)cc2Cl)nc(N(C)C)n1,0,0,42,0,0,0
O=C(Nc1ccc(-c2nc3ccccc3[nH]2)cc1)c1ccc2c(c1)OCO2,0,0,0,0,0,-
COc1ccc(N2CCN(c3oc(Cc4ccccc4)nc3C#N)CC2)cc1,0,0,40,0,0,0
CCOC(=O)C(=CNc1cc(OC)ccc1-n1cccc1)C(=O)OCC,0,0,0,0,0,-
CCn1c(C)nc2cc(C(=O)NNC(=O)CN(C)S(=O)(=O)c3ccc(NC(C)=O)cc3)ccc21,0,0,0,-,0,-
Cc1ccc(F)cc1NC(=S)NCCc1ccccc1,0,0,44.7,-,0,0
C=CCOC(=O)C1=C(C)N=C2SCCC(=O)N2C1/C=C/c1ccccc1 (stereo not given),0,0,42,0,0,0
C=CCNC(=S)NNc1nc2c(c(=O)[nH]1)C1(CCCC1)Cc1ccccc1-2,0,0,48,0,0,38
Cc1[nH]n(-c2ccccc2)c(=O)c1C(c1cccc([N+](=O)[O-])c1O)c1c(C)[nH]n(-c2ccccc2)c1=O,0,0,42.4,0,0,0
COC(=O)c1ccccc1NC(=S)NC(=O)C1CCCCC1,0,0,41,0,0,34
CCOC(=O)C(Sc1cc(-c2ccccc2)nc2ncnn12)C(C)=O (stereo not given),0,0,41,-,0,30
COc1ccc(N2CCN(C(=O)COC(=O)CCOc3ccccc3C)CC2)cc1,0,0,42.6,-,0,0
SMILES,tim23-1 inh,NLRP3 yeast inh,tim10-1 inh,NALP1 yeast inh,TIM10 inh,tim10-1 confirm
Cc1nonc1C1CCCN1C(=O)c1cc(COc2ccc(F)cc2F)on1 (stereo not given),0,0,0,0,0,-
Cc1[nH]c2ccc(C(=O)N3CCN(c4ccc(F)cc4)CC3)cc2c1C,0,0,54,0,0,0
Cc1ccccc1CSCC(=O)N1CCN(c2ccccc2)CC1,0,0,44,0,0,0
COc1ccc(-c2nnc(SCC(=O)N3CCc4ccccc4C3)o2)cc1,0,0,43,0,0,0
O=[N+]([O-])c1ccccc1CNc1ccc(F)c(Cl)c1,0,0,0,0,0,-
Cc1ccc(S(=O)(=O)NCC(=O)OCCOc2ccccc2F)cc1,0,0,0,-,0,-
Clc1ccc(Cn2c(/C=C/c3ccco3)nc3ccccc32)cc1,0,0,47.8,0,0,39.8
Cc1nc(SCc2nc3ccc(Br)cc3[nH]2)c2oc3ccccc3c2n1,0,0,0,-,0,-
CC(C)N(Cc1ccccc1)C(=O)CN1C(=O)NC2(CCCCCC2)C1=O,0,0,0,-,0,-
Nc1ncnc2c1ncn2[C@@H]1O[C@H](COS(=O)(=O)O)[C@@H](O)[C@H]1O,0,0,0,-,0,-
Cc1ccc(N2C(=O)CC(C)CC2=O)cc1,0,0,0,0,0,-
O=S(=O)(Nc1nccs1)c1ccc(NS(=O)(=O)c2c(F)cc(F)c(Cl)c2F)cc1,0,0,0,-,0,-
CC(C)=CCN1CCN(Cc2cccn2-c2ncccn2)CC1CCO (stereo not given),0,0,0,0,0,-
O=C1C(=Cc2cccs2)C(=O)c2ccccc21,0,0,0,0,0,-
NS(=O)(=O)c1ccc(NC(=O)c2ccccc2C(=O)N2CCCCC2)cc1,0,0,0,0,0,-
O=c1c2ccccc2c(C=Nc2ccccc2O)c(O)n1-c1nccs1,0,0,0,0,0,-
CCN(Cc1ccncc1)Cc1c(O)ccc2cc(Br)ccc12,0,0,46.3,0,0,0
COc1ccc2c(c1)C1C=CCC1C(c1cc3c(cc1Br)OCO3)N2 (stereo not given),0,0,51,0,0,38
CC(=O)c1cccc(NC(=S)NC(=O)Cc2ccccc2)c1,0,0,46,0,0,0
COc1cc(C(=O)NCCCCc2ccccc2)cc(OC)c1OC,0,0,0,0,0,-
COCCCNC(=O)c1c(N)n(/N=C/c2ccccn2)c2nc3ccccc3nc12,0,0,42.0,0,0,0
O=C1CN(C(=O)/C=C/c2cccc(Cl)c2)c2ccccc2N1,0,0,41,0,0,34
Cc1ccc(S(=O)(=O)/N=C2/NC(=O)/C(=C/c3ccc(Br)o3)S2)cc1,0,0,0,0,0,-
Cc1ccc(N=Nc2c(N)[nH]n3c(=O)cc(-c4ccccc4)nc23)cc1,0,0,50,0,0,0
O=C(c1cccs1)c1c[nH]cc1-c1ccccc1,0,0,52,-,0,38
SMILES,tim23-1 inh,NLRP3 yeast inh,tim10-1 inh,NALP1 yeast inh,TIM10 inh,tim10-1 confirm
Cc1cc(C)c(S(=O)(=O)N2CCN(c3ccccn3)CC2)c(C)c1,0,0,0,-,0,-
Nc1nc2c(s1)COc1ccccc1-2,0,0,0,0,0,-
COc1cc(OC)cc(C(=O)N[C@H](C(=O)Nc2cccc(S(=O)(=O)N3CCCC3)c2)C(C)C)c1,0,0,0,-,0,-
CC(=O)Nc1ccc(NC(=O)c2c(C)c(-c3ccccc3)nc3ccccc23)cc1,0,0,0,-,0,-
CCN(CC)C(=O)C1CCN(S(=O)(=O)c2c(C)noc2/C=C/c2cccc(C)c2)CC1,0,0,41,0,0,0
O=C(OCc1nnc(-c2ccccc2)o1)c1ccc(Br)o1,0,0,0,-,0,-
Cc1ccc(-n2cccc2/C=C2\C(=N)N3N=C(C(C)C)SC3=NC2=O)cc1,0,0,41.6,0,0,0
